# Screening data deposited in PubChem BioAssay by National Center for Advancing Translational Sciences (NCATS).
# FBPA coupling cs: coupling enzyme interference in Giardia aldolase counter-screen. coupling enzyme system counterscreen, AmpLite Red fluorescence. activity change, negative = inhibition, % at 58.2 µM, hits read low. hit rate 0.67% among 290,000. AID 2472; in the data active means activity change below about -30%
#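 Fluorescence at 525 nm excitation and 598 nm emission measured inhibition of the coupled detection system without aldolase. Compounds (at 57.5 uM final) were preincubated 10 min at room temperature with coupling enzyme reagent before a 20 min substrate/AmpLite Red step.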
# Tau fluor counter: counter-screen for tau fibril formation inhibitors | tau K18 P301L Alexa594 fluorescence, heparin fibrillization | Potency, µM (top dose mostly 57.7 µM), without a hit: top-dose activity change, negative = decrease | hit rate 0.93% among 280,000 | AID 1463; further: potency means the concentration at half of the fitted maximal effect; nearly all actives have a fitted effect of over 55% in size
#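 Human tau K18 P301L (15 uM unlabeled, 0.24 uM Alexa 594-labeled) in 100 mM sodium acetate pH 7 with 20 uM heparin, 6 hr at 37 C. ThT 30 uM added, 1 hr ambient; Alexa 594 FP and total fluorescence read at 555/632 nm.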
# Tau ThT inhib: blocks human tau fibril formation measured by thioflavin T; recombinant tau K18 P301L, heparin-induced fibrillization, ThT fluorescence; Potency, µM (titrated, usually from 57.4 µM), for the others: top-dose activity, negative = inhibition, most hits filed as inhibitors; hit rate 2.1% among 270,000; AID 1460; further: potency means the concentration at half of the fitted maximal effect; nearly all actives have a fitted effect of over 55% in size
# Target sequence (P10636 561-689 P618L limits assumed): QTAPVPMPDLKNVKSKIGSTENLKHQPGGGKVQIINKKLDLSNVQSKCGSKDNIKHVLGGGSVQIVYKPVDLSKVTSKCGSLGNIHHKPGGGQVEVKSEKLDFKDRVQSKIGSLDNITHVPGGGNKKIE
#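 ThT emission at 510 nm, taken 1 hr after adding 30 uM dye, quantifies aggregates formed when 20 uM heparin acts on human tau K18 P301L for 6 hr at 37 C.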
# Tau fibril FP: inhibitors of human tau fibril formation | P10636 | K18 P301L tau heparin fibrillization, Alexa594 FP, 6 h | Potency, µM (highest dose often 57.7 µM), without a hit: at the top dose activity, negative = inhibition, actives largely listed as inhibitors | hit rate 0.39% among 280,000; further: potency means the concentration at half of the fitted maximal effect; nearly all actives have a fitted effect of over 55% in size
#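 Human tau K18 […] P301L fragment, 15 uM unlabeled plus 0.24 uM Alexa 594-labeled tau (final), with compound and 20 uM heparin in 100 mM sodium acetate pH 7; 6 hr at 37 C, then Alexa 594 FP read.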
# Numbers without * were called inactive; ? = inconclusive; nt = no result given; [ ] = remark or other dose. Shown are actives, neighbours in structure and some others; about 2.7% of the full set was active somewhere. Unless noted, the call rests on the fitted dose curve; in most records, active means well fitted curve in the direction sought with a large enough effect; inconclusive means small, poorly fitted or top-dose-only effect, or another doubt; inactive means no such curve, though single readings can be large; an effect the other way counts as inactive or inconclusive. On the % scale 0 is the no-effect control and ±100 the full control effect.
SMILES,FBPA coupling cs,Tau fluor counter,Tau ThT inhib,Tau fibril FP
O=c1cc2c(=O)oc3cc(O)c(O)oc3c2c(O)c1O,-12.1,-28.6%,4.47µM*,?
N/N=C(/Cc1nc2ccccc2[nH]1)c1ccc([N+](=O)[O-])cc1,1.5,-29.6%,5.01µM*,-2.9%
O=C1CCCC(=O)C1CS(=O)(=O)c1ccccc1,-3.5,-29.5%,17.8µM*,28.2µM*
Cc1ccc(C(=O)NNC(=S)Nc2cccc3ccccc23)s1,1.0,-27.0%,12.6µM*,?
N#Cc1cc(Cl)c(N2CCOCC2)cc1C#N,0.5,-4.1%,2.4%,7.5%
CCC(c1nnnn1CCOC)N(Cc1cc2cc(C)c(C)cc2[nH]c1=O)CC1CCCO1 (stereo not drawn),-4.7,-4.1%,-11.8%,4.1%
CCOC(=O)c1scc(-c2ccccc2)c1S(=O)(=O)Nc1cc(OC)cc(OC)c1,nt,?,-4.3%,-10.7%
CCSc1nnc(NC(=O)C(C(F)(F)F)C(F)(F)F)s1,1.2,-20.6%,22.4µM*,?
COc1ccc(COc2cc(-c3cccc(OC)c3)nc3ccc(NC(=O)c4ccc(Cl)cc4)cc23)cc1,2.5,-12.0%,-10.1%,20µM*
CSc1ccc(/C=N/NC(=O)CNc2ccc3ccccc3c2)cc1,-1.4,14.1µM*[quencher],5.01µM*,-3.1%
COc1ccc(NC(=O)NC(C)(C(F)(F)F)C(F)(F)F)cc1,-1.0,-3.8%,-6.6%,5.2%
CC(=O)c1ccccc1OC(=O)c1ccc([N+](=O)[O-])o1,-6.7,-23.5%,7.94µM*,?
CS(=O)(=O)c1ccc(Sc2nc3ccccc3s2)c([N+](=O)[O-])c1,0.5,?,?,9.7%
Cc1ccc(NC(=O)c2ccc(CSc3ccccn3)cc2)c(O)c1,-0.3,17.8µM*[quencher],?,19.3%
COc1ccc(CC(=O)NC2CC(=O)N(c3ccc4c(c3)OCCO4)C2)cc1 (stereo not drawn),nt,-1.6%,-1.6%,-10.2%
O=C(N/N=C/c1ccc2c(c1)OCO2)/C(=C/c1ccc2c(c1)OCO2)NC(=O)c1ccccc1,6.1,-15.8%,-12.6%,-6.3%
O=C(Nc1ccc(OC(F)F)c(Cl)c1)C(c1ccccc1)c1ccccc1,-2.3,?,6.2%,28.2µM*
O=[N+]([O-])c1cc(C2Nc3cccc4cccc(c34)N2)ccc1Cl,-6.7,17.8µM*[quencher],17.8µM*,?
CCc1cc(C(=O)N=Nc2c(O)[nH]c3c(Br)cc(Br)cc23)c2ccccc2n1,0.9,?,7.08µM*,-1.3%
COc1ccc(Nc2nc(-c3ccc(OC)cc3)c(CCC(=O)O)s2)cc1,4.5,-18.4%,?,-1.2%
Cc1cccn2cc(-c3c[nH]c4ccccc34)nc12,-1.8,-23.3%,?,5.2%
COC(=O)[C@@]1(Cc2ccc(OC)cc2)[C@H]2c3cc(C(=O)N4CCCC4)n(CCc4ccc(O)c(OC)c4)c3C[C@H]2CN1C(=O)c1ccccc1,-1.4,-11.5%,?,6.7%
Cc1cc[n+](C2=C([O-])c3ccccc3C(=O)/C2=N\S(=O)(=O)c2cccs2)cc1C,-62.8*,-21.7%,?,-8.4%
Cc1cc(OCC(=O)N2CCc3ccccc3C2)c(C)cc1Br,1.1,nt,nt,nt
CCNc1ncc2nc(C)c(=O)n(C)c2n1,0.3,nt,nt,nt
SMILES,FBPA coupling cs,Tau fluor counter,Tau ThT inhib,Tau fibril FP
COc1cc(CN(C(=O)COc2ccccc2Cl)c2ccccn2)cc(OC)c1OC,nt,-19.1%,?,0.6%
O=C(O)c1ccc(N2C(=O)/C(=C/c3ccc(-c4ccc([N+](=O)[O-])cc4)o3)C=C2c2ccccc2)cc1,4.5,?,4.47µM*,?
Cc1cc(N=Nc2ccccc2)c(NCC(O)C(O)C(O)CO)cc1C (stereo not drawn),-4.7,?,14.1µM*,16.3%
Cc1ccc(C2NC(=O)c3c(sc(C)c3C)N2)c(O)c1 (stereo not drawn),-3.7,?,?,-13.1%
N#C/C(=C\c1ccc(C(=O)O)cc1)c1nc2sc3c(c2c(=O)[nH]1)CCCC3,4.2,?,14.1µM*,-7.8%
COC1C(O)C(CO)OC1n1cnc2c(NC3CCCCC3)ncnc21 (stereo not drawn),-12.5,nt,nt,nt
Cc1cc(/C=C2\SC(=S)N(C)C2=O)c(C)n1-c1ccc(O)cc1,-4.5,8.91µM*[quencher],6.31µM*,?
CCN1CCN(c2cc(C)c3cc(NC(=O)c4cc(OC)cc(OC)c4)ccc3n2)CC1,0.8,15.8µM*[quencher],?,9.9%
Cc1cn2c(=O)cc(COc3cccc(NC(=O)c4ccccc4C)c3)nc2s1,nt,-3.9%,4.3%,-2.5%
COc1cccc(/C=N/n2c(N)c(S(=O)(=O)c3cccs3)c3nc4ccccc4nc32)c1OC,1.1,-19.8%,4.2%,-4.7%
Cc1ccc(CNc2ccc3cc(S(=O)(=O)N4CCCCC4)ccc3n2)cc1,nt,?,4.6%,-11.7%
O=C1Nc2c(c(=O)[nH]c(=O)n2-c2ccccc2)C1(NS(=O)(=O)c1ccc(Cl)cc1)C(F)(F)F (stereo not drawn),nt,-2.9%,2.9%,-1.1%
CCOc1cccc2sc(N3CCN(C(=O)C(C)(C)C)CC3)nc12,nt,-8.6%,-15.6%,-6.6%
COc1ccccc1CNC(=O)CCCN1C(=O)CCn2nc(-c3cn(C)c4ccccc34)cc21,nt,-12.1%,-11.5%,5.8%
COc1ccccc1CNc1ccc(-c2nc(C)no2)cc1[N+](=O)[O-],nt,-18.6%,-4.0%,-8.7%
O=C(Nc1nc(-c2ccccc2)cs1)c1ccc(N2CCOCC2)c([N+](=O)[O-])c1,-2.3,?,8.91µM*,5.1%
Cc1cc(/C=C2\SC(=S)NC2=O)c(C)[nH]1,0.9,?,15.8µM*,3.1%
Cc1ccc(NCC(O)C(O)C(O)CO)cc1C (stereo not drawn),-13.1,-5.1%,-12.0%,-9.1%
CCN1/C(=C/c2sc(-c3ccccc3C)c[n+]2C)Sc2ccccc21,1.8,-1.0%,?,2.1%
COc1ccccc1N(O)C1CC(=O)N(c2ccc(F)cc2)C1=O (stereo not drawn),-13.8,15.8µM*[quencher],14.1µM*,?
O=[N+]([O-])c1cccc(-c2csc(N/N=C/c3cccc(O)c3)n2)c1,1.5,7.94µM*[quencher],6.31µM*,-4.6%
COc1ccc(/C=C\c2onc(C)c2S(=O)(=O)N2CCC(C(=O)Nc3ccc(F)cc3F)CC2)cc1,nt,-22.9%,0.6%,?
COc1cc(NC(=O)Cn2cc(C(=O)c3ccc(F)cc3)c(=O)c3ccc(C)nc32)cc(OC)c1,nt,?,-1.2%,-16.0%
CC(=O)c1cccc(NS(=O)(=O)c2ccc3[nH]c4c(c3c2)CCCCC4)c1,nt,14.1µM*[quencher],-1.8%,2.0%
CC1=C(C(=O)Nc2ccccc2C)C(c2ccc[nH]2)n2ncnc2N1 (stereo not drawn),nt,-16.1%,-14.9%,-6.3%
O=C1S/C(=C\c2cccs2)C(=O)N1c1ccc(O)cc1,-0.4,nt,nt,nt
Cc1cc(N2CCCCC2)nc2ccc(NC(=O)c3ccc(F)cc3)cc12,nt,15.8µM*[quencher],?,?
O=C1OC2(CCCCC2)OC(=O)C1=CNc1ccc2c(c1)OCO2,-9.9,-10.8%,0.8%,1.5%
O=C(CCn1cnc2onc(-c3ccc(F)cc3)c2c1=O)Nc1ccc(F)c(Cl)c1,nt,?,18.0%,28.2µM*
